Our source for the Potency values is PubChem BioAssay (NCATS).

Results filed as inconclusive are left out. Entries that show only a call come without a potency. Activity calls are given as the source filed them. The call rests on the fitted dose curve; in most records, active means well fitted activation curve with a large enough effect; inconclusive means small, poorly fitted or top-dose-only effect; inactive means flat fitted curve, though single readings scatter.
Potency means the concentration at half of the fitted maximal effect.

The assay in a line: Primary redox qHTS assay for identification of artifact compounds. (AID 1845223). To be noted: Amplex Red/HRP redox cycling with DTT, fluorescence; series mostly up to 53.8 µM. Put shortly:
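Amplex Red (25 uM) and HRP (250 mU/mL) in HBSS, with compounds for 15 min, then 250 uM DTT for 30 min, room temperature, dark. Fluorescence 525/598 nm read; normalized to DMSO and 10 uM DA3003; Hill fit.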
As to `COc1ccc(-c2csc(NC(=O)[C@H]3CCCCN3S(=O)(=O)c3ccc(C)cc3)n2)cc1`, the Potency entry was “inactive”.
Under `Cn1cc(-c2ccc(S(=O)(=O)n3ccc(/C=C/C(=O)Nc4ccccc4N)c3)cc2)cn1` stands “inactive”.
Under `CC(C)(C)C1CCN(C(=O)n2ncc(C(O)(c3ccccc3)c3ccccc3)n2)CC1` stands “inactive”; under `C=C1CC[C@@H]2[C@](C)(CO)[C@H](O)CC[C@@]2(C)[C@@H]1/C=C/C1=CCOC1=O`, “inactive”; under `OC1(CN2CCC(COc3noc4cccc(O[C@@H]5CCOC5)c34)CC2)CCOCC1`, “inactive”.
Under `COc1cc(/C=C2\CC[C@H]3COC[C@@H](c4cc(F)c(F)c(F)c4)N3C2=O)ccc1-n1cnc(C)c1` stands “inactive”; under `Nc1nc2c(s1)CCN(Cc1ccc(Cl)cc1)CC2`, “inactive”; under `CN1CCN(c2ccc(Nc3cc(-c4cccc(-n5ccc6cc(C7CC7)cc(F)c6c5=O)c4CO)cn(C)c3=O)nc2)CC1`, “inactive”.
With `CC(C)(CO)c1cc2cc(NC(=O)C3(c4ccc5c(c4)OC(F)(F)O5)CC3)c(F)cc2n1CC(O)CO` (stereo not drawn), the Potency result was “inactive”.
`O=C(Nc1nc2cc(C(F)(F)F)cc(NC3CC3)n2n1)c1cccnc1`: the Potency entry is “inactive”.
For `Cc1ccc(C)c(NC(=O)[C@@H]2CCCN2S(=O)(=O)c2cccc3cccnc23)c1` the value was “inactive”; for `C[C@H](Nc1cc2c(-c3ccc4c(c3)OCO4)noc2cn1)c1ccccc1`, “inactive”; for `O=C(Nc1ccccc1)N1CCC(Cc2cnc3ccccc3c2)CC1`, “inactive”.
In the case of `COCCCNC(=O)c1ccc(Cn2c(=O)c3ccccc3n(Cc3ccc(C(C)C)cc3)c2=O)cc1`, the Potency result was “inactive”.
As to `c1cc(NCCc2c[nH]c3ccccc23)cc(Nc2ccncc2)c1`, the Potency entry is “inactive”.
Under `N#CSc1cc(SC#N)c(N)nc1N` stands 5.05 µM (active); under `CCCCc1c(-c2ccc(OC)cc2)[nH]c2nccnc12`, “inactive”; under `CC1CC(=O)C2=C(C1)C1OC1C1(O)C2C(=O)c2cccc(O)c2C1O` (stereo not drawn), “inactive”.
Under `O=c1ccc2ccc(OCCCCN3CCN(c4cccc5sccc45)CC3)cc2[nH]1` stands “inactive”; under `C/C=C(\C)C(=O)O[C@@H]1[C@@H](C)[C@]2(O)[C@@H]3C=C(C)C(=O)[C@H]3CC(CO)=C[C@H]2C2C(C)(C)[C@@]21OC(=O)C(C)CC` (stereo partly drawn), “inactive”.
For `Cn1c(SCC(=O)N2CCC[C@H]2C(=O)Nc2ccccc2-c2ccccc2)nc2ccccc21` the value was “inactive”.
With `C=C1C(=O)O[C@@H]2/C=C(\CO)CC/C=C(\CO)[C@H](OC(C)=O)C(OC(=O)C(C)CC)C12` (stereo partly drawn), the Potency result is “inactive”.
Under `CC[C@H](C)/C=C(C)/C=C/C1=CC2=CC(=O)[C@]3(C)OC(=O)[C@@H](C(C)=O)[C@@H]3C2=CO1` stands “inactive”.
Under `C=CC(C)(C)C12CC3C(=O)N4C(CC5(C(C)(C)C=C)c6ccccc6NC45)C(=O)N3C1Nc1ccccc12` (stereo not drawn) stands “inactive”; under `COc1cc(O)cc(OC2OC(CO)C(O)C(O)C2O)c1` (stereo not drawn), “inactive”.
Under `O=S(=O)(Cc1ccccc1)Nc1ccc(-c2ccc3c(cnn3-c3ccc(F)cc3)c2)c(C(F)(F)F)c1` stands “inactive”; under `CCOc1nc(NC(=O)Cc2cc(OC)ccc2OC)cc(N)c1C#N`, “inactive”.
For the molecule `Cc1cc(OCCCS(C)(=O)=O)cc(C)c1-c1cccc(COc2ccc(C3=CC(=O)NS3=O)cc2)c1` (stereo not drawn), the Potency entry was “inactive”.
